Screening results as filed in PubChem.
Mac1 fbg enh: CD11b/CD18-fibrinogen binding enhancement; activation, % at 10 µM; AID 1499; actives 0.07% (n = 93,000); K562 CD11b/CD18 adhesion to fibrinogen, ATPlite luminescence;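 active means 10 µM primary screen giving 50% or more activity, confirmed by 40% or more on retest at that dose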
Smad3 FoxH1 inh: Smad3 (human) transcription factor binding inhibition | TR-FRET Smad3/Dy647-FoxH1 peptide binding, europium anti-His | inhibition, % at 25 µM | AID 630 | actives 0.29% (n = 88,000) | P84022;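 active means compounds that reduce the energy-transfer binding signal between the protein and its labelled peptide by more than half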;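 further: 0% = Smad3 plus labelled peptide maximal FRET and 100% = peptide-only background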
Target sequence (P84022 whole entry, looked up): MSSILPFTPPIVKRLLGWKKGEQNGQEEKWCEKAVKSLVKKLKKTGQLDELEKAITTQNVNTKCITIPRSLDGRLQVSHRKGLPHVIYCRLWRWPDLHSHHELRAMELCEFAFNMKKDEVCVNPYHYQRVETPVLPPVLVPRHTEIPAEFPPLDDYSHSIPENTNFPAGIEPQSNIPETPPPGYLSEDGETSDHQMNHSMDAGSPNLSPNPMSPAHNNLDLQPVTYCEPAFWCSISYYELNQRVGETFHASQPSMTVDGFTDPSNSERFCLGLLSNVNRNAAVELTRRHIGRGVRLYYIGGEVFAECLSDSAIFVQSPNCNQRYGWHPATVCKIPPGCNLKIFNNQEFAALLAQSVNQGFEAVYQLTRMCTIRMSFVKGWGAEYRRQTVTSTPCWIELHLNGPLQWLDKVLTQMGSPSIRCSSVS
MRP-1 activ: MRP-1 activation | H69AR cells + doxorubicin, viability rescue, CellTiter-Glo | actives 0.61% (n = 140,000) | viability increase, % at 10 µM;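 active means viability gain under doxorubicin at or above a set limit, the compound median plus 3 SD, cut at about 4.7% in these data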;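 further: MRP-1 overexpressing cells given doxorubicin 25 µM after compound pretreatment; 18-22 h compound pretreatment then 72 h with doxorubicin before readout; 0% = doxorubicin-only wells and 100% = vehicle-treated cells without doxorubicin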
CD11b adhes inh: CD11b/CD18-fibrinogen binding inhibition | P05107+P11215 | K562 CD11b/CD18 adhesion to fibrinogen, ATPlite luminescence; Mn2+ added to activate the integrin | inhibition, % at 10 µM | actives 0.54% (n = 93,000) | AID 1497;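 active means primary inhibition of 50% or more at 10 µM, then 40% or more on retest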
Phagocytosis inh: inhibitors of macrophage phagocytosis | AID 1029 | J774A.1 macrophage IgG-bead phagocytosis, imaging | actives 0.07% (n = 110,000) | inhibition, % at 5 µM;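 active means inhibition above the mean of the plate negative controls plus 5 SD, cut at about 13% in these data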;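 further: phagocytic index as fraction of beads internalized from green versus red external bead signal; plate controls were DMSO negative control for no effect and cytochalasin-D positive control for full effect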
MRP resist rev: compounds reversing MRP-mediated drug resistance; H69AR cells + 2 uM doxorubicin, CellTiter-Glo, 72 h; differential viability (reversal), % at 10 µM; actives 0.04% (n = 85,000); AID 602;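 active means viability drop by adding the cancer drug above about 55%, with treated viability meeting a 40% cutoff, limit read from the data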;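 further: viability without doxorubicin minus viability with 2 µM doxorubicin for each compound; larger differential means the compound sensitizes cells more to doxorubicin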
The depositor's hits bear a star. Most compounds without a hit are left out; they make up all but 1.2% or so of the library.

Screening CNc1oc(-c2ccccc2Cl)nc1P(=O)(c1ccccc1)c1ccccc1 returned MRP-1 activ 4.7* and Phagocytosis inh -5.
For COc1ccc(CSC2=NCCN2)cc1Cl the results were Mac1 fbg enh -5, Smad3 FoxH1 inh -1, MRP-1 activ 9.7*, CD11b adhes inh 1, Phagocytosis inh -1 and MRP resist rev 5.
Screening CCOC(=O)Cn1c(C(F)(F)F)nc2nc(Cl)c(Cl)nc21 returned Smad3 FoxH1 inh 56*.
Screening COc1cc2c(cc1OC)CN(S(=O)(=O)c1ccc3c(c1)OCCO3)CC2 returned Mac1 fbg enh -4, Smad3 FoxH1 inh 9, MRP-1 activ 0, CD11b adhes inh -7, Phagocytosis inh -1 and MRP resist rev 11.
`CCOC(=O)c1cc(C)n(Cc2cccc(OC)c2OC)c1C` gave Mac1 fbg enh -3, Smad3 FoxH1 inh -12, MRP-1 activ 0, CD11b adhes inh 56*, Phagocytosis inh 0 and MRP resist rev 2.
CCOC(=O)C1=C(C)N=c2s/c(=C\c3ccc(OC(C)=O)cc3)c(=O)n2C1/C=C/c1ccccc1 (stereo unspecified) was read as MRP-1 activ 6.7* and Phagocytosis inh -2.
Cc1c(-n2c(SCC(=O)O)nnc2-c2ccccc2Cl)c(=O)n(-c2ccccc2)n1C was read as Smad3 FoxH1 inh 3, MRP-1 activ 0 and MRP resist rev -6.
Screening COC(=O)c1ccc2c(c1)C(C)(C)C(/C=C/c1ccc(OC)c(OC)c1OC)=[N+]2C returned Mac1 fbg enh -7, Smad3 FoxH1 inh 10, MRP-1 activ -6, CD11b adhes inh 107*, Phagocytosis inh -4 and MRP resist rev -1.
For C(=Nc1ccc2c(c1)Cc1ccccc1-2)c1ccccn1 the results were Smad3 FoxH1 inh 2.
Screening Cc1ccc(NC(=O)c2ccc3c(c2)N(CC(=O)N2CCCCC2)C(=O)C(C)(C)O3)cc1 returned Mac1 fbg enh 4, Smad3 FoxH1 inh -4, MRP-1 activ -5, CD11b adhes inh -27, Phagocytosis inh 0 and MRP resist rev -24.
For COc1ccc(NC(=O)CC2C(=O)N(c3ccc(Cl)cc3)C(=S)N2NC(=O)c2cccc(F)c2)cc1 (stereo unspecified) the results were MRP-1 activ 5.1*.
For N#CC(CC(=O)O)=C(c1ccccc1)c1ccccc1 the results were Smad3 FoxH1 inh -4.
`O=c1cc(-c2ccccc2Cl)oc2c([N+](=O)[O-])c(O)cc(O)c12` gave MRP-1 activ 6.5*.
For Cc1noc(/C=C/N(C)C)c1S(=O)(=O)N1CCCC(C(=O)NC(C)c2ccccc2)C1 (stereo unspecified) the results were Smad3 FoxH1 inh 12, MRP-1 activ 0 and MRP resist rev 6.
`O=C(Nc1c2c(nc3ccccc13)CCCC2)c1cccc([N+](=O)[O-])c1` gave MRP-1 activ -4 and Phagocytosis inh -7.
For O=C1[C@@H]2[C@H](C(=O)N1CN1CCOCC1)[C@H]1[C@@H]3C=C[C@@H]([C@@H]4C(=O)N(CN5CCOCC5)C(=O)[C@@H]34)[C@@H]21 the results were Smad3 FoxH1 inh 0.
`C[C@@]12CC[C@H]3c4ccc(O)cc4CC[C@@H]3[C@H]1CC[C@H]2OP(=O)(O)O` gave Smad3 FoxH1 inh 16.
Screening O=C(O)CCc1ccc(-c2cccs2)n1NC(=O)c1ccc(Cl)cc1Cl returned Mac1 fbg enh 0, Smad3 FoxH1 inh -12, MRP-1 activ 1, CD11b adhes inh -17, Phagocytosis inh 0 and MRP resist rev 4.
Screening Cc1ccc(NC2=CC(=O)CC(c3ccccc3)C2)cc1 (stereo unspecified) returned MRP-1 activ -4 and Phagocytosis inh -2.
For COc1ccc(Cl)cc1NC(=O)C(C)Sc1nncn1C (stereo unspecified) the results were Mac1 fbg enh -2, Smad3 FoxH1 inh 4, MRP-1 activ -3, CD11b adhes inh -3, Phagocytosis inh 3 and MRP resist rev 11.
For Cc1ccc(S(=O)(=O)Nc2nc3ccccc3s2)cc1 the results were Mac1 fbg enh -2, Smad3 FoxH1 inh -10, MRP-1 activ -2, CD11b adhes inh 5, Phagocytosis inh 0 and MRP resist rev 3.
Screening COC(=O)c1ccc(NC(=O)C(=O)N2CCN(C(=S)Nc3cccc(OC)c3)CC2)cc1 returned Mac1 fbg enh 2, MRP-1 activ 6.2*, CD11b adhes inh -22 and Phagocytosis inh -12.
`CCOc1ccccc1N(CC(=O)O)S(=O)(=O)c1ccccc1` gave Mac1 fbg enh -3, Smad3 FoxH1 inh -9, MRP-1 activ 4.8*, CD11b adhes inh -1, Phagocytosis inh 2 and MRP resist rev -5.
For Cc1cccc(-c2noc(CCC(=O)NCc3ccccc3)n2)c1 the results were Mac1 fbg enh 1, Smad3 FoxH1 inh 6, MRP-1 activ -1, CD11b adhes inh -2, Phagocytosis inh 1 and MRP resist rev -1.
COc1ccccc1OCC(=O)c1[nH]c(C)c(C(C)=O)c1C was read as Smad3 FoxH1 inh 12, MRP-1 activ -2 and MRP resist rev -2.
Screening O=C(c1ccco1)c1nnn(Cc2ccccc2)c1-c1ccccc1 returned Mac1 fbg enh 2, Smad3 FoxH1 inh -7, MRP-1 activ -1, CD11b adhes inh 6, Phagocytosis inh 0 and MRP resist rev 13.
O=C(Nc1ccc(Cn2cccn2)cc1)c1ccc(COc2ccc(Br)cc2)cc1 was read as Mac1 fbg enh 52*, MRP-1 activ -2 and CD11b adhes inh -5.
Screening COc1ccc(N(C(=O)Cn2cnc3ccccc32)C(C(=O)NC2CCCCC2)c2ccccc2)cc1 (stereo unspecified) returned Mac1 fbg enh 1, MRP-1 activ 13*, CD11b adhes inh -6 and Phagocytosis inh 0.
C/C(=N\NC(=S)NCCc1ccccc1)c1cccs1 was read as MRP-1 activ -2.
Screening O=C(Nc1nc(=S)ss1)c1ccc(Cl)cc1Cl returned Mac1 fbg enh -7, Smad3 FoxH1 inh 5, MRP-1 activ -2, CD11b adhes inh 114* and MRP resist rev 3.
O=C(c1ccc(N2CCCCS2(=O)=O)cc1)N1CCN(c2ccc(N3CCOCC3)nn2)CC1 was read as Mac1 fbg enh 0, Smad3 FoxH1 inh -5, MRP-1 activ -1, CD11b adhes inh -5, Phagocytosis inh 0 and MRP resist rev -4.
For Cc1ccc([C@@H](O)c2cnc(C)n2Cc2ccccc2)cc1 the results were Smad3 FoxH1 inh 9.
`CCOC(=O)C1=C(C)Nc2sc(C(=O)c3ccc(OC)cc3)c(N)c2C1c1ccc(C(=O)OC)cc1` (stereo unspecified) gave MRP-1 activ 7.3* and Phagocytosis inh -2.
Screening [O-][N+]1(CC[N+]2([O-])CCCCC2)CCCCC1 returned Smad3 FoxH1 inh -8.
O=C1/C(=C\c2ccco2)SC(=S)N1c1ccc(O)cc1 was read as MRP-1 activ 5.2* and Phagocytosis inh 0.
`CC1=NN(c2ccc(C)cc2C)C(=O)C1C(c1ccccc1O)C1C(=O)N(c2ccc(C)cc2C)N=C1C` (stereo unspecified) gave MRP-1 activ 5.6* and Phagocytosis inh -13.
CC(C)c1ccc(C(=O)CSc2ncn[nH]2)cc1 was read as Mac1 fbg enh -4, Smad3 FoxH1 inh 7, MRP-1 activ 6.6*, CD11b adhes inh -7, Phagocytosis inh -2 and MRP resist rev 22.
`CCCCNS(=O)(=O)c1ccc(S(=O)(=O)N2CCC3(CC2)OCCO3)cc1` gave MRP-1 activ -2 and Phagocytosis inh 0.
